# ERK EGF block: EGF-driven ERK pathway inhibition. actives 0.41% (n = 130,000). Potency, µM (series often up to 11.5 µM), for inactives: at the top dose activity change, negative = inhibition, actives largely listed as inhibitors. HEK293-V1b, EGF-stimulated phospho-ERK AlphaScreen;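 further: potency means the concentration at half of the fitted maximal effect; plate controls were stimulated vehicle wells for no effect and unstimulated vehicle basal for full effect; nearly all actives have a fitted effect of over 55% in size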
#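 Homogeneous cell-based phospho-ERK assay: HEK293/V1b cells in 1% FBS, compound 30 min then EGF 5 min, AlphaScreen luminescence. Activity normalized between DMSO and 25 nM EGF controls; AC50 from Hill modelling.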
# pERK EGF inh: confirmation of ERK pathway inhibitors under EGF stimulation; shares compounds with ERK EGF block; HEK293 EGF-stimulated ERK phosphorylation, AlphaScreen; Potency, µM (titrated, usually from 57.5 µM), without a hit: at the highest dose activity change, negative = inhibition, most hits filed as inhibitors; actives 60% (n = 60)
# c-Raf inh: c-Raf inhibition, ERK pathway follow-up; 70 tested, under 10 active; shares compounds with ERK EGF block; c-Raf kinase inhibition, homogeneous biochemical assay; activity change, negative = inhibition, % at 76.9 µM
# Target sequence (P04049 whole entry, looked up): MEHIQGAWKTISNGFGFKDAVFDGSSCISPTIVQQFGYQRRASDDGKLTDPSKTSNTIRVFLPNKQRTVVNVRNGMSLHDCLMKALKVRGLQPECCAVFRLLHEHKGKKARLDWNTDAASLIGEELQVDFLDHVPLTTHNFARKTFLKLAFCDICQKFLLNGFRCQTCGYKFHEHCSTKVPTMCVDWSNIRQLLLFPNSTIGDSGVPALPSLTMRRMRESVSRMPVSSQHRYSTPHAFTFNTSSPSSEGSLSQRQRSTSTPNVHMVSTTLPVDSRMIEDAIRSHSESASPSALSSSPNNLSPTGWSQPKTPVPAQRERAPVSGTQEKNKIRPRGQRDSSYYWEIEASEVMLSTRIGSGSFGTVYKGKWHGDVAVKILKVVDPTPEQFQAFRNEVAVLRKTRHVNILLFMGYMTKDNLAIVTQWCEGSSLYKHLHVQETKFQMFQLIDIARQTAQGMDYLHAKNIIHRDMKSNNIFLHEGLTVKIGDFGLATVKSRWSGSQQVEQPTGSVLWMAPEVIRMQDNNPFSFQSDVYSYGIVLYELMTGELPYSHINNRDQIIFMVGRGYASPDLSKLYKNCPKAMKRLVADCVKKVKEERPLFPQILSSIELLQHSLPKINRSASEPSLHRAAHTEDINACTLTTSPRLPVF
# MEK1 kinase inh: MEK1 (human) kinase inhibition | Potency, µM (doses to about 76.9 µM), inactives show at the top dose activity change, negative = inhibition, usual class: inhibitors | 70 tested, under 10 active | AID 1732 | homogeneous MEK kinase activity assay, ERK pathway | shares compounds with ERK EGF block
# Active calls of the source: *; ? = inconclusive; nt = not tested or not shown; [ ] = remark or other dose. The full list was thinned out, with hits kept by preference. The call rests on the fitted dose curve; in most records, active means well fitted curve in the direction sought with a large enough effect; inconclusive means small, poorly fitted or top-dose-only effect, or another doubt; inactive means no such curve, though single readings can be large; an effect the other way counts as inactive or inconclusive.
SMILES,ERK EGF block,others
COc1ccc(-c2n(CC(=O)OC3CC(C)CCC3C(C)C)c3ccccc3[n+]2C)cc1 (stereo not drawn),1.78µM*,pERK EGF inh=-12.7%;c-Raf inh=-12.5;MEK1 kinase inh=-6.6%
C=C[C@@]1(C)CC(=O)[C@@]2(O)[C@@]3(C)[C@@H](O)CCC(C)(C)[C@@H]3[C@H](O)[C@H](OC(C)=O)[C@@]2(C)O1,-5.3%,pERK EGF inh=-9.3%;c-Raf inh=-3.2;MEK1 kinase inh=-6.7%
FC(F)(F)c1cc(CN2CC[C@@]3(CCCNC3)C2)cc(C(F)(F)F)c1,-3.3%,
O=C(Nc1ccc2cn[nH]c2c1)c1ccccc1F,1.5%,
Cc1ccccc1N1C(=O)c2cc(S(N)(=O)=O)c(Cl)cc2N[C@H]1C,8.7%[25.7 µM],
Cc1ccc(/C=N/Nc2ncnc3nc[nH]c23)cc1,8.8%[57.5 µM],
CCN(CC)S(=O)(=O)c1cccc(NC(=O)c2cncc(Br)c2)c1,-7.4%,
CC(C)[C@@H](CC(=O)N[C@@H]1CCCC[C@H]1C(=O)N[C@H](CC(=O)N[C@@H](CCC(=O)O)CC(=O)O)Cc1ccccc1)NC(=O)C[C@H](CO)NC(=O)[C@@H]1CNCC[C@H]1N,-0.8%,
COc1cc2ncnc(Nc3ccc(F)c(Cl)c3)c2cc1OCCCN1CCOCC1,nt,c-Raf inh=-22.8;MEK1 kinase inh=3.9%
CS(=O)(=O)N1CCC2(CC1)CN(c1ncccn1)C2,-2.9%,
CC(/C=C/c1ccccc1)=N\Nc1ccccc1[N+](=O)[O-],7.94µM*,pERK EGF inh=8.91µM*;c-Raf inh=-3.0;MEK1 kinase inh=-5.5%
CS(=O)(=O)Nc1cccc(-c2ccc3ncnc(Nc4ccc(F)cc4)c3c2)c1,1.12µM*,pERK EGF inh=1.41µM*;c-Raf inh=-35.5;MEK1 kinase inh=17.9%
COCCn1c(=O)cnc2cnc(OCc3ccccc3)nc21,3.8%,
COC(=O)c1ccc(C23CC2(C(NP(=O)(c2ccccc2)c2ccccc2)c2ccccc2)C3)cc1 (stereo not drawn),1.9%,
C=C(CO)C1Cc2c(ccc3c(=O)c4c(oc23)COc2cc(OC)c(OC)cc2-4)O1 (stereo not drawn),-16.6%,
C[C@]12CCC(=O)C=C1CCC1C2C(=O)C[C@]2(C)C1CC[C@]2(O)C(=O)CO (stereo partly drawn),27.0%,
Cc1cc(-c2ccccc2)n(-c2cc(N/N=C/c3ccccc3O)ncn2)n1,10µM*,pERK EGF inh=?;c-Raf inh=-7.3;MEK1 kinase inh=-17.5%
CN1CCN(CC(O)(c2ccc(Cl)cc2)c2ccc(Cl)cc2)CC1,2.7%,
C#C[C@]1(O)CCC2C3CCC4=C(CCC(=O)C4)C3CC[C@@]21C (stereo partly drawn),0.7%,
Cc1nc2ccccc2nc(=O)c1NNc1ccccc1,nt,pERK EGF inh=14.1µM*;c-Raf inh=-5.9;MEK1 kinase inh=-2.2%
CCCn1c(-c2ccc(F)cc2)nc2c(NC(C)CCCN(CC)CC)nc(C)nc21 (stereo not drawn),6.4%,
Cc1ccc2c(c1)C(=O)c1c(C(=O)O)cccc1-2,2.7%,
CCC#CCOCC(=S)Nc1ccccc1,3.0%,
O=C(Nc1ccccc1)N1CCCC2(CCN(C(=O)c3cnccn3)CC2)C1,5.2%,
CC(=O)OC1CC[C@]2(C)C(=CCC3C4CCC(C(C)CCCC(C)C)[C@]4(C)CCC32)C1 (stereo partly drawn),20.9%,
SMILES,ERK EGF block,others
CCC1=C(OC(=O)N(CC)CC)N2C(=O)OC(=NCC3CC3)[C@]2(C)[C@H]2C1=CC[C@H]1C(=O)N(c3ccccc3)C(=O)[C@H]12,3.9%,
O=c1cc(CN2CCN(c3cccc(Cl)c3)CC2)c2cc(O)c(-c3ccccc3)cc2o1,-6.6%[57.5 µM],
COc1ccc(C(=O)/C=C/c2ccccc2)c(O)c1,-7.5%[57.5 µM],
C/C(=C\C[Si](C)(C)C)CCC=O,-9.1%,
Cc1ccc(N=Nc2c(C)[nH]n(-c3ccccc3)c2=O)c(C)c1,1.7%,
N#Cc1ccc2c(c1)N(CCCN1CCC(O)CC1)c1ccccc1S2,7.7%,
COc1cc(-c2coc3cc(OCc4ccccc4)c(OC)c(O)c3c2=O)cc(O)c1OC,0.1%,
Cc1ccc(C(=O)NN2C(=O)/C(=C/c3cn(C)c4ccccc34)SC2=S)cc1,3.0%,
CCN1C(=O)CS/C1=N\S(=O)(=O)c1ccc(Cl)cc1,12.6%,
CCn1c(=O)c2[nH]c(-c3ccccc3)nc2n(CC)c1=O,12.2%,c-Raf inh=-12.5;MEK1 kinase inh=-7.0%
Cc1ccc2nc(=O)c(NNc3ccccc3)cnc2c1,14.1µM*,c-Raf inh=-16.0;MEK1 kinase inh=3.8%
COc1c2c(c(C(=O)/C=C/C(C)=C/c3ccccc3)c3c1OCO3)CCN(C)C2,-7.1%,
O=C(COc1ccccc1[N+](=O)[O-])Nc1ccc(CN2CCOCC2)cc1,2.9%,
CN1CCN/C1=C(/C(Cl)=C(Cl)Cl)[N+](=O)[O-],2.4%,
COc1cccc(C(=O)Oc2ccccc2/C=C\C(=O)c2cc3ccccc3o2)c1,17.3%,
CC(=O)Nc1ccc(Nc2nc(C)c([N+](=O)[O-])c(Nc3ccccc3)n2)cc1,31.6µM*,
Cc1nc(N2CCOCC2)c2nc(-c3ccccc3)n(CC3CCN(C)CC3)c2n1,-5.7%,
CCNC(=S)Nc1ccc(S(=O)(=O)Nc2cc(C)nc(C)n2)cc1,-0.3%,
O=C(Nc1cccc(F)c1)N1CC[C@@]2(CCCN(C(=O)c3cnccn3)C2)C1,-11.4%,
Cc1ccc(Nc2ncnc3sc(C)c(C)c23)cc1C,nt,pERK EGF inh=11.2µM*;c-Raf inh=?;MEK1 kinase inh=-0.9%
O=C(/C=C\Nc1ccc2c(c1)OCO2)c1ccc2c(c1)OCO2,-9.2%,
CC(=O)n1cc([C@H]2C=C(C(=O)N3CCN(Cc4ccc5c(c4)OCO5)CC3)O[C@@H](OCCCCO)C2)c2ccccc21,-5.2%[57.5 µM],
C/C=C/C1=Cc2ccccc2C(C(C(=O)OC)C(=O)OC)N1C(=O)OC (stereo not drawn),-4.6%,
COc1cccc(Nc2ncc3nc(CCc4ccccc4)c(=O)n(C[C@H]4CCCO4)c3n2)c1,-2.1%,
C1CCc2c(nc3nnnn3c2NCC2CC2)C1,3.3%[57.5 µM],
SMILES,ERK EGF block,others
COc1ccc(CNC(=O)[C@H](C)[C@H]2C[C@]2(C)[C@H](NC(=O)OCc2ccccc2)c2ccccc2)cc1OC,9.1%,
CCC(CC)=NNc1ccc([N+](=O)[O-])cc1[N+](=O)[O-],-3.7%,
CCCCC/C=C\C\C=C/C=C/C=C/[C@@H](SCC(N)C(=O)NCC(=O)O)[C@@H](O)CCCC(=O)O (stereo partly drawn),-13.5%,
Cc1ccccc1-c1nc(NCc2cccnc2)c2ccccc2n1,23.9%,
CCCn1c(=O)[nH]c2nc(-c3ccc(S(=O)(=O)O)cc3)[nH]c2c1=O,1.9%,
Cc1onc(-c2ccccc2)c1C(=O)N/N=C/c1ccco1,-7.1%[57.5 µM],
C=C1C2CC[C@@]3(C)C(c4ccoc4)OC(=O)C[C@@]13OC1CC(=O)C(C)(C)C(C(O)C(=O)OC)[C@]12C (stereo partly drawn),-3.4%,
O=C(C1CCCO1)N1CCN(C(=S)Nc2ccccc2Cl)CC1 (stereo not drawn),-7.8%,
C(=N\N1CCN(Cc2ccccc2)CC1)/c1ccccc1,10.4%[57.5 µM],
Cn1nc(-c2ccc(Cl)cc2)nc2c(=O)n(C)c(=O)nc1-2,?,pERK EGF inh=?;c-Raf inh=?;MEK1 kinase inh=?
CCOc1ccc(/C(O)=C2/C(=O)C(=O)N(c3ncccn3)C2c2ccccc2)cc1 (stereo not drawn),nt,pERK EGF inh=-5.7%;c-Raf inh=4.2;MEK1 kinase inh=0.4%
COc1ccccc1-c1cncnc1NCc1cccc(C)c1,23.1%,
COC(=O)c1ccc(C(NC(=O)OCc2ccccc2)/C(=C/[C@@H](C)C(=O)NCc2cc(C)on2)c2cccnc2)cc1 (stereo partly drawn),14.0%,
CC(C)(C)Nc1oc(-c2ccccc2)nc1-c1ccc(C(F)(F)F)cc1,-6.5%,
CC(=O)Nc1ccc(/C=N/Nc2nc3ccccc3s2)cc1,-5.5%[57.5 µM],
CCOC(=O)c1cnc2c(C(=O)OC)cccc2c1NCc1cccnc1,-7.8%,
Cc1cn(C2OC(COC(=O)c3ccccc3)C(OC(=O)c3ccccc3)C2OC(=O)c2ccccc2)c(=O)[nH]c1=O (stereo not drawn),8.0%,

# Screening data (PubChem)
